Screens deposited in PubChem by NMMLSC.
An excerpt weighted towards active compounds, which were near 1.2% of everything screened.
Avidin fluor – compound fluoresces at 488/530 nm on avidin beads. AID 1775. 220,000 tested, 0.38% active. compound fluorescence 488/530 nm, flow cytometry; stronger effect = higher value. fluorescence (KMESF) at 10 µM; in the data active means fluorescence above about 47
RGS16-Gao – regulators of human RGS16-Galphao interaction | bead-based flow cytometry RGS16-Galphao binding, fluorescence; actives lie on both sides | binding response (% of control), % at 10 µM | 220,000 tested, 0.38% active; call rule not given here;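 further: Galphao activated by GDP with aluminum fluoride before binding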
RGS4-Gao reg – modulates binding of RGS4 to human Galphao; Multiplexed bead flow cytometry; actives lie on both sides; binding response (% of control), % at 10 µM; 220,000 tested, 0.33% active; AID 1415; in the data active means binding response below about 49% or above about 150%; inactive means in between;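 further: fluorescent Galphao activated with aluminum fluoride binding bead-coupled RGS4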
Target sequence (P09471 whole entry, looked up): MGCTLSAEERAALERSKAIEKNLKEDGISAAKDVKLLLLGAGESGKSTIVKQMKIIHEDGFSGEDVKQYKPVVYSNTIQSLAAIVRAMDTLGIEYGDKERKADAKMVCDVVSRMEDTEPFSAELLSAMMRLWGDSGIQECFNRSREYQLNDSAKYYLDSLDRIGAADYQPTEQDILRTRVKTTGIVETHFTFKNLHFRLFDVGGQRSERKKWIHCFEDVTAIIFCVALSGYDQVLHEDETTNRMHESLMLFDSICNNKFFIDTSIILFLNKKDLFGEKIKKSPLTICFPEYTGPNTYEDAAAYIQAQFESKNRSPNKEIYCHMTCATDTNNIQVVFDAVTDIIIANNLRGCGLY
GSH bead fluor – compound fluoresces at 488/530 nm on GSH beads; GSH beads flow cytometry, compound fluorescence 488/530 nm; stronger effect = higher value; fluorescence (KMESF) at 10 µM; 190,000 tested, 0.25% active; in the data active means fluorescence above about 89;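 further: glutathione beads carrying GST-tagged Bcl family fusion proteins plus one bare bead set; values are compound well signal with DMSO vehicle wells as background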
RGS7-Gao reg – modulates binding of RGS7 to human Galphao; AID 1439; 220,000 tested, 0.35% active; P09471; binding response (% of control), % at 10 µM; Multiplexed bead flow cytometry; actives lie on both sides; in the data active means binding response below about 49% or above about 150%; inconclusive means no clear call, values can overlap the other calls; inactive means in between;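 further: fluorescent Galphao held in activated GDP-AlF4 state binding bead-coupled RGS7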
RGS8-Gao – regulators of human RGS8-Galphao interaction | multiplexed bead flow cytometry, RGS8-Galphao binding; actives lie on both sides | response (percent of control binding), % at 10 µM | 220,000 tested, 0.34% active; in the data active means response below about 60% or above about 140%; inactive means in between;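 further: Galphao activated as the GDP aluminium fluoride complex binding bead-coupled RGS8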
* = called active by the depositor; ? = inconclusive; nt = not tested or not shown.

SMILES	Avidin fluor	RGS16-Gao	RGS4-Gao reg	GSH bead fluor	RGS7-Gao reg	RGS8-Gao
CCOC(=O)C(C)Sc1nc2c([nH]c3ccccc32)c(=O)n1C (stereo not given)	7	103.0	100.4	15	99.9	100.3
N#C/C(=C/c1ccc(N2CCCCC2)o1)C(=O)Nc1ccc(Cl)cc1	56*	134.7	125.6	52	123.8	104.4
CCOC(=O)NC(=O)CSc1nnnn1-c1ccccc1	109*	123.3	115.9	30	135.1	104.1
CS(=O)(=O)N1CCN(c2ccccc2F)CC1	8	82.8	98.0	32	93.3	97.2
CCc1nnc(NC(=O)CN2CCN(c3nc(-c4ccccc4)cs3)CC2)s1	47*	100.3	103.1	19	110.1	102.7
CCOC(=O)c1cnn(-c2ncnc3sc4c(c23)CCC4)c1N	52*	125.0	121.2	23	116.2	102.2
NS(=O)(=O)c1ccc(S(=O)(=O)N2CCCC2)cc1	7	88.6	101.6	25	104.4	97.0
O=C(Cc1c(C(=O)O)[nH]c2ccc(Cl)cc12)Nc1ccc2c(c1)OCCO2	35	114.8	102.5	25	97.1	105.7
CN1C(=O)c2ccccc2C(C(=O)NCCCN2CCCC2=O)C1c1c[nH]c2ccccc12 (stereo not given)	10	101.9	104.6	6	102.8	101.9
Cc1ccc(NS(=O)(=O)c2ccc3c(c2)NC(=O)CC(=O)N3)cc1C	58*	107.4	99.2	26	111.1	98.2
COc1cc(/C=N/NC(=O)CSc2ccccn2)ccc1OC(C)C	8	102.1	99.9	nt	?	100.3
Fc1ccc(N2CCN(c3ccc4c(C(F)(F)F)cc(C(F)(F)F)nc4n3)CC2)cc1	92*	121.1	117.5	15	133.1	100.3
Fc1ccccc1NC(=S)N(CCN1CCCCC1)Cc1ccco1	10	102.2	102.3	13	101.5	101.9
COc1ccc(NC(=O)c2cn(CCC#N)nc2-c2cc3ccccc3o2)cc1	9	98.7	101.8	18	100.2	99.2
CC(C)c1onc(C(=O)N2C(C)CCCC2C)c1[N+](=O)[O-] (stereo not given)	3	107.0	98.8	10	99.1	101.6
CC(C)NC(=O)CCCc1c[nH]c2ccccc12	58*	105.3	100.8	8	120.7	99.7
O=S(=O)(CCN1CCSCC1)c1ccccc1	8	98.1	100.6	nt	?	98.8
Cc1ccc(-c2ccc(CCC(=O)O)n2Cc2ccco2)cc1	49*	96.2	95.1	13	100.0	97.9
CC(C)(C)c1ccc(-c2noc(-c3ccno3)n2)cc1	4	98.2	97.9	nt	?	98.6
O=C(c1cccc(F)c1)N1CCN(C2CCCCC2)CC1	6	101.1	96.6	269*	94.5	99.0
Cc1nn(CC(=O)Nc2ccc(S(=O)(=O)N(C)C)cc2)c(C)c1[N+](=O)[O-]	10	98.3	100.4	11	102.8	101.4
CC1=CC=CN2CC(O)CN=C12 (stereo not given)	26	98.2	106.0	15	104.4	103.0
COc1ccccc1-c1cc(C(F)(F)F)nc(S(C)(=O)=O)n1	10	106.2	101.8	483*	100.6	103.9
Cc1cc(C)cc(OCC(=O)Nc2ccccc2N2CCCCC2)c1	69*	101.5	100.8	26	110.3	100.4
CCOc1ccc(/C(O)=C2\C(=O)C(=O)N(c3cc(C)on3)C2c2ccccc2OC)cc1 (stereo not given)	76*	162.4	142.4	15	137.5	115.7
SMILES	Avidin fluor	RGS16-Gao	RGS4-Gao reg	GSH bead fluor	RGS7-Gao reg	RGS8-Gao
CC(C)Nc1c(N)c(=O)oc2ccccc12	7	97.5	98.9	253*	104.1	100.3
N=c1sccn1CC(=O)Nc1cccc(S(=O)(=O)N2CCCCCC2)c1	12	91.7	95.0	13	?	94.3
Cc1ccc(S(=O)(=O)Nc2ccccc2C=Nc2cccc(C)c2C)cc1	6	105.6	93.2	11	93.2	100.1
O=C(CSc1n[nH]c(=O)[nH]c1=O)N/N=C/c1ccccc1	10	130.6	92.7	215*	93.5	109.4
CCNc1nc(NCC)nc(OCCOC(C)=O)n1	5	67.0	92.8	132*	96.9	88.1
CCOc1ccc2cc(C3CC(c4ccco4)=NN3S(C)(=O)=O)c(Cl)nc2c1 (stereo not given)	6	99.1	98.3	nt	?	97.9
S=c1nc(-c2sccc2OCc2ccc(Cl)cc2Cl)[nH][nH]1	11	92.6	98.6	11	?	95.2
